Measurements taken from the supplement of paper PMC7366291.
Structures can show the parent of a compound that is named as a salt. ± gives the standard deviation or the standard deviation of the averaged measurements.

Columns and labels:
Details in all cases: 25 µM; exposure: 24-48 hpf
[1] = tested on: Danio rerio Tg(wt1b:EGFP) embryo, pronephros; experiment: glomerular separation, fold change vs DMSO control; higher = glomeruli further apart (abnormal)
Outline: (§1)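 Dechorionated Tg(wt1b:EGFP) zebrafish embryos were kept from 24 to 48 hpf at 28.5°C in HEPES-buffered E3 containing 0.003% PTU, 0.5% DMSO and 25 μM compound. The pronephroi were then imaged from the dorsal side in agarose-filled 96-well plates at 470 nm with 10 z-slices, and 16 reference points were placed by hand on maximum projections in Fiji so that a macro could calculate distances and angles. Values lying more than 2 SD from the mean of a feature were discarded. Every feature is given as a fold change against the mean of DMSO-treated embryos from the same day.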

[2] = tested on: Danio rerio Tg(wt1b:EGFP) embryo, pronephros; experiment: glomerular width (mean of left and right), fold change vs DMSO control; higher = wider glomerulus
Outline: as §1

[3] = tested on: Danio rerio Tg(wt1b:EGFP) embryo, pronephros; experiment: fraction of imaged embryos annotated as normal kidney; higher = less nephrotoxic; extreme values may be limits of the assay
Outline: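 Zebrafish embryos carrying Tg(wt1b:EGFP) were dechorionated and exposed to 25 μM compound (0.5% DMSO) between 24 and 48 hpf at 28.5°C. Their pronephroi were imaged by widefield fluorescence, and each embryo was classed by hand from maximum projections. The measure is the fraction of embryos per treatment falling in the normal-kidney category.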

[4] = tested on: Danio rerio Tg(wt1b:EGFP) embryo, pronephros; experiment: pronephric angle neck segment to proximal convoluted tubule (mean of left and right), fold change vs DMSO control; higher = larger pronephric angle
Outline: as §1

Structure (SMILES)	glomerular separation [1]	glomerular width [2]	fraction of imaged embryos annotated as normal kidney [3]	pronephric angle neck segment [4]
Cc1nnc(SCC2=C(C(=O)O)N3C(=O)[C@@H](NC(=O)Cn4cnnn4)[C@H]3SC2)s1 [Cefazolin sodium salt]	0.771 ± 0.24	1.072 ± 0.008	0.75	1.03 ± 0.027
CCN(CC)CCOC(=O)C1(C2CCCCC2)CCCCC1 [Dicyclomine hydrochloride]	1.3 ± 0.41	1.12 ± 0.03	0.727	1.16 ± 0.077
COc1cc2nc(N(C)CCCNC(=O)C3CCCO3)nc(N)c2cc1OC (stereo not given) [Alfuzosin hydrochloride]	1.23 ± 0.62	1.01 ± 0.02	0.818	0.953 ± 0.036
CCOC(=O)C1=C(C)NC(C)=C(C(=O)OCC)C1c1ccccc1/C=C/C(=O)OC(C)(C)C [Lacidipine]	6.82 ± 2.2	0.671 ± 0.0078	0.167	1.11 ± 0.073
CCOC(=O)[C@@](C)(N)Cc1ccc(O)c(O)c1 [Methyldopate hydrochloride]	1.28 ± 0.62	0.9116 ± 0.0027	0.667	1.014 ± 0.0011
O=C1NCN(c2ccccc2)C12CCN(CCCC(c1ccc(F)cc1)c1ccc(F)cc1)CC2 [Fluspirilen]	2.89 ± 1.3	0.687 ± 0.11	0.333	1.028 ± 0.0059
CC[N+](CC)(CC)CCC(O)(c1ccccc1)C1CCCCC1 (stereo not given) [Tridihexethyl chloride]	1.14 ± 0.4	0.925 ± 0.012	0.818	1.04 ± 0.026
CN1CCCN=C1/C=C/c1cccc(O)c1 [Oxantel pamoate]	0.88 ± 0.16	1.012 ± 0.0033	0.917	1.03 ± 0.034
CCc1c(C)[nH]c2c1C(=O)C(CN1CCOCC1)CC2 (stereo not given) [Molindone hydrochloride]	0.897 ± 0.23	1 ± 0.018	0.833	0.956 ± 0.0018
CCN1CCC[C@H]1CNC(=O)c1c(O)c(Cl)cc(Cl)c1OC [Raclopride]	1.26 ± 0.47	0.903 ± 0.033	0.917	1.02 ± 0.12
